Results from PubChem BioAssay AID588475 (Sanford-Burnham Center for Chemical Genomics, 2011).
Several values for one entry are separate records, joined by “and”; a condition that tells them apart may be missing. Equal entries are not always repeated. Screen size: about 350,000 compounds; about 2,100 (0.6%) were called active.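 Rule for the calls: active = inhibition of the ligand-induced calcium signal above about 50% at the single tested concentration (limit read from the data); inactive = the rest.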 This excerpt belongs to a sample that is enriched for actives. The source holds several records for some structures; these can differ, active in one and inactive in another.

Experiment: blockers of CRF-evoked CRF-R2/CRF-BP calcium response – cell-based, HEK293, calcium dye fluorescence, uHTS, primary screen (AID 588475)
Details: CRF-induced calcium fluorescence, at 11.8 µM, stronger effect = higher value

| SMILES | inhibition |
| --- | --- |
| CCOC(=O)C(CC)/C(C)=N\NC(=O)c1cccc(C)c1 (stereo not drawn) | 89% (active) |
| CN(C)S(=O)(=O)c1ccc(C(=O)NCC(C)(C)N2CCOCC2)cc1 | 15.6% (inactive) |
| CC(Nc1ccc([N+](=O)[O-])cc1[N+](=O)[O-])c1ccccc1 (stereo not drawn) | 61.4% (active) |
| O=C(CN1CCC(NC(=O)Nc2ccccc2)CC1)Nc1cccc([N+](=O)[O-])c1 | 13.2% (inactive) |
| O=S(=O)(NCc1ccc2c(c1)OCO2)c1cccc2nsnc12 | -14.6% (inactive) |
| COc1ccc(NC(=O)CSc2nnnn2-c2cccc(OC)c2)cc1 | 8.16% (inactive) |
| O=C(Cn1cnc([N+](=O)[O-])n1)NCCc1ccccc1 | 67.5% (active) |
| COC(=O)c1ccc(Cc2ccccc2)o1 | 53% (active) |
| O=C(Nc1ccc(Br)cc1)c1cc(S(=O)(=O)Nc2ccccn2)ccc1Cl | -2.82% (inactive) |
| O=C(CCOc1ccccc1)NCc1ccccc1 | 2.03% (inactive) |
| COC(=O)c1ccccc1NS(=O)(=O)c1ccc2[nH]c(=O)[nH]c2c1 | 17.7% (inactive) |
| O=C(CCC(=O)c1ccccc1)NCc1cccc(C(F)(F)F)c1 | -4.39% (inactive) |
| COc1ccc(/C=C2/CCCc3ccccc3C2=O)cc1 | 4.03% (inactive) |
| O=C(Nc1cccc(F)c1)c1coc(=O)c(Br)c1 | 102% (active) |
| Cc1ccc(S(=O)(=O)c2c[nH]c3ccc(C)cc3c2=O)cc1 | -6.79% (inactive) |
| Cc1ccccc1N1CCN(C2CCCN(C(=O)c3cn4c(C)cccc4n3)C2)CC1 (stereo not drawn) | 53.6% (active) |
| O=C(NNC(=S)NC1CC2CCC1C2)c1ccc(Cl)cc1 (stereo not drawn) | -9.96% (inactive) |
| Cc1ccccc1C(CC(=O)c1cccs1)C(C#N)C#N (stereo not drawn) | -24.6% (inactive) |
| COC(=O)c1ccc(CN2C(=O)NC(c3ccccc3)(c3ccccc3)C2=O)o1 | 0.1% (inactive) |
| COc1cc(C2C(C(=O)Nc3ccc(F)cc3)=C(C)Nc3nc(CCCO)nn32)cc(OC)c1OC (stereo not drawn) | 5.65% (inactive) |
| O=C(NNC(=S)NCCCN1CCOCC1)c1ccncc1 | 1.88% (inactive) |
| S=C(NCc1cccs1)Nc1ccc(Cl)cc1 | 8.34% (inactive) |
| COc1cccc(OC)c1C(=O)N1CCN(Cc2ccccc2F)CC1 | 24.1% (inactive) |
| COc1ccc(CCN=C2SCC(=O)N2Cc2ccccc2)cc1OC | 7.2% (inactive) |

| SMILES | inhibition |
| --- | --- |
| COc1ccc(C2(c3ccc(OC)cc3)NC(=O)N(CC(=O)Nc3cc(C)on3)C2=O)cc1 | -31.2% (inactive) |
| Cc1cccc(N2CCN(C(=O)c3cnn4c(C(F)F)cc(-c5ccccc5)nc34)CC2)c1C | -11.8% (inactive) |
| CCN(CC)CCN(C(=O)c1cc(Cl)sc1Cl)c1nc2cc3c(cc2s1)OCO3 | -22.2% (inactive) |
| CC(=O)n1cc([C@H]2C=C(C(=O)N3CCOCC3)O[C@@H](OCc3ccc(CO)cc3)C2)c2ccccc21 | -5.43% (inactive) |
| Cc1ccc(OCc2nnc(NC(=O)OCC(C)C)s2)cc1 | -2.73% (inactive) |
| COc1cc(CNCc2cccs2)cc(Br)c1OC | 4.12% (inactive) |
| O=C(CSc1nnc(CNC(=O)c2ccc(F)cc2)o1)Nc1ccc2c(c1)OCO2 | -5.95% (inactive) |
| COc1cc(C)nc(N2CCCC(C(=O)NCC(C)C)C2)n1 (stereo not drawn) | -9.18% (inactive) |
| COC(=O)c1ccc(COc2ccc(C#N)cc2)o1 | 10.2% (inactive) |
| COC(=O)C1=CO[C@@H](O[C@@H]2O[C@H](CO)[C@@H](O)[C@H](O)[C@H]2O)C2C1C[C@H](O)[C@@H]2C (stereo partly drawn) | 1.31% (inactive) |
| Cc1cc(=O)n2nc(N3CCC(C(=O)Nc4c(F)c(F)c(F)c(F)c4F)CC3)sc2n1 | 88.8% (active) |
| CCc1nn(CC(=O)N2CCN(c3cc(C)ccc3C)CC2)c(=O)c2cc3occc3n12 | 3.13% (inactive) |
| CC1(C)C/C(=N/Nc2ccc([N+](=O)[O-])cc2[N+](=O)[O-])C(C)(C)O1 | -6.77% (inactive) |
| Cn1nnc2cc(C(=O)NCCC3=CCCCC3)ccc21 | 69% (active) |
| COc1ccc(N=C2C=CC(=O)O2)cc1 | 11.2% (inactive) |
| O=C(C1CC(=O)N(c2ccc(Br)cc2)C1)N1CCCC1 (stereo not drawn) | 76.7% (active) |
| COC(=O)C1=CN(Cc2ccc(OC)cc2)C=C(C(=O)OC)C1c1ccc(O)c(OC)c1 | -26.4% (inactive) |
| CCc1ccc(CN(C)C(C)C(=O)Nc2ccc(S(=O)(=O)N3CCCC3)cc2)cc1 (stereo not drawn) | -10.1% (inactive) |
| COc1ccc(C)cc1NC(=O)CSc1ccc(Cl)cc1 | 5.69% (inactive) |
| COc1cccc(NC(=O)c2cc(S(=O)(=O)N3CCc4ccccc43)cn2C)c1 | 82.7% (active) |
| O=C(NNC(=O)c1ccccc1O)c1ccccc1O | 24.2% (inactive) |
| CCN(CC(=O)Nc1cc(Cl)ccc1C)C(=O)CN1C(=O)NC2(CCCC2)C1=O | -3.2% (inactive) |
| O=C(CSCC(=O)Nc1cccc([N+](=O)[O-])c1)Nc1ccccc1 | 54% (active) |
| Cc1cc(OCCCC(=O)Nc2cc(S(=O)(=O)N3CCOCC3)ccc2N2CCOCC2)ccc1Cl | 62.5% (active) |

| SMILES | inhibition |
| --- | --- |
| CN(C)C(=O)c1nc2ccc(Cl)cn2c1CNCc1cccc(OC(F)(F)F)c1 | 21% (inactive) |
| N#C/C(=C(/O)Cc1cccc2ccccc12)c1nc2ccccc2s1 | 60.4% (active) |
| CC1=C(C(=O)N(C)C)C(c2ccccc2OC(F)F)NC(=O)N1 (stereo not drawn) | -0.09% (inactive) |
| Cc1cccc(N(C(=O)c2sc(C)nc2C)C(C(=O)NCC2CCCO2)c2ccccc2)c1 (stereo not drawn) | 54.8% (active) |
| O=C(O)CC/C(=C\c1cc2c(cc1Br)OCO2)c1nc2ccccc2s1 | 8.13% (inactive) |
| Cc1ccnc(N2CCCC(C(=O)NC3CC3)C2)n1 (stereo not drawn) | 50.4% (active) |
| O=C(Nc1ccccc1N1CCOCC1)c1ccncc1 | 4.16% (inactive) |
| CN(C)/C(=N\OC(=O)c1ccccc1)c1nonc1N | 28.8% (inactive) |
| O=C(CSc1nc(-c2ccccc2)cs1)Nc1cccc([N+](=O)[O-])c1 | 27.9% (inactive) |
| C=CCSc1nnc(N2C(=O)C(O)=C(C(=O)c3ccco3)C2c2ccc(F)cc2)s1 (stereo not drawn) | 17.8% (inactive) |
| CC1CCN(C(=S)NC2CC3CCC2C3)CC1 (stereo not drawn) | 18.3% (inactive) |
| C=C(C)CNC(=S)N/N=C/c1ccccc1OCC(=O)O | -10.5% (inactive) |
| CCOC(=O)c1nnn(-c2nonc2-n2cccc2)c1CN1CCC(C(=O)OCC)CC1 | 17.9% (inactive) |
| COc1ccccc1N(C)S(=O)(=O)c1ccc(Cl)c(C(=O)N2CCC(C(N)=O)CC2)c1 | 17.1% (inactive) |
| C/C(CC(=O)Nc1cccc(C(F)(F)F)c1)=N\NC(=O)C(=O)NCC(C)C | -3.29% (inactive) |
| O=C(NNc1c2ccccc2nc2ccccc12)c1cc2ccccc2cc1O | 53.2% (active) |
| CC1CC(C)CN(C(=O)CCNC(=O)Cn2cnc3ccccc3c2=O)C1 (stereo not drawn) | -2.21% (inactive) |
| CC(C)[C@H](NC(=O)N1CCn2c1nc1ccccc12)C(=O)NCCc1ccccc1 | 2.7% (inactive) |
| O=C(OCC(=O)N1CCc2ccccc21)c1ccc([N+](=O)[O-])cc1 | -3.17% (inactive) |
| CCNC(=O)NNC(=O)C1CC(c2cccs2)=NO1 (stereo not drawn) | 0.63% (inactive) |
| CCn1nc(C)c(NC(=O)/C=C/c2ccc(OC)c(COc3ccc(Br)cc3)c2)c1C | 30.8% (inactive) |
| C/C(=N/NC(=O)CSc1ccccn1)c1ccc([N+](=O)[O-])cc1 | 1.41% (inactive) |
| Cc1ccc(SC(CC(=O)c2ccc(C(C)(C)C)cc2)C(=O)O)cc1 (stereo not drawn) | -15.1% (inactive) |
| CCOCC(=O)Nc1ncc(S(=O)(=O)c2ccc([N+](=O)[O-])cc2)s1 | -6.17% (inactive) |

| SMILES | inhibition |
| --- | --- |
| Cc1nn(C(=O)c2ccoc2C)c(N)c1-c1ccccc1 | 4.6% (inactive) |
| O=C(COc1ccc(NC(=O)c2ccccc2[N+](=O)[O-])cc1)c1ccc(F)cc1 | 20.8% (inactive) |
| O=C(CC1N=C2c3ccccc3N=C(SCc3ccccc3Cl)N2C1=O)NCc1ccco1 (stereo not drawn) | 89.4% (active) |
| Cc1ccc(NC(=O)c2oc3ccccc3c2C)c([N+](=O)[O-])c1 | -13.1% (inactive) |
| COC(C[C@@H](O)C[C@H](O)[C@H](C)OCc1ccccc1)OC | 10.3% (inactive) |
| O=C(CNCc1ccc(F)cc1)Nc1ccccc1-c1ccccc1 | -15% (inactive) |
| O=C(CCNC(=O)Cn1ccc2ccccc2c1=O)NCCC1=CCCCC1 | -1.26% (inactive) |
| CN(C)CCN(C(=O)CN1C(=O)c2ccccc2C1=O)c1nc2cc3c(cc2s1)OCCO3 | 85.2% (active) |
| O=C(Nc1ccc(S(=O)(=O)Nc2nccs2)cc1)c1cccc(S(=O)(=O)N2CCOCC2)c1 | -0.01% (inactive) |
| CC(=O)Oc1c(C(=O)c2nnc(C)o2)c(=O)n(Cc2ccccc2)c2ccccc12 | -18.6% (inactive) |
| O=[N+]([O-])c1ccc(C(S(=O)(=O)Cc2ccccc2)S(=O)(=O)Cc2ccccc2)cc1 | 5.72% (inactive) |
| OCC1OC(n2cnc3c(N4CCCC4)ncnc32)C(O)C1O (stereo not drawn) | -7.64% (inactive) |
| COc1ccccc1C(=O)Nc1ccccc1C(=O)Nc1ccccc1 | 6.12% (inactive) |
| CCOc1cccc(=O)c2c(C)n(CC3CCCO3)c(C)c12 (stereo not drawn) | -12.3% (inactive) |
| CN1CCN(C(=O)c2cnn(-c3ccccc3)c2NC(=O)c2ccc([N+](=O)[O-])cc2)CC1 | 1.78% (inactive) |
| CCCOc1cccc(C(=O)Nc2nnn(CCC)n2)c1 | -20.2% (inactive) |
| O=C(CCN1C(=O)c2ccccc2C1=O)Nc1cccc(F)c1 | -0.74% (inactive) |
| COc1ccccc1C1=CC(=O)CCC1 | 9.84% (inactive) |
| CC(C)c1ccc2c(c1)c(SC(C)(C)C)c(CC(C)(C)C(=O)O)n2Cc1ccc(Cl)cc1 | 54.3% (active) |
| CN(CCOc1ccc(CC2SC(=O)NC2=O)cc1)c1ccccn1 (stereo not drawn) | 66.6% (active) and 12.6% (inactive) |
| CC(NC(=O)COC(=O)C1CCN(S(=O)(=O)c2ccccc2C(F)(F)F)CC1)c1ccccc1 (stereo not drawn) | -1.56% (inactive) |
